According to PubChem BioAssay AID720648 (The Scripps Research Institute Molecular Screening Center, 2013):
Out of some 370,000 compounds screened, about 3,100 (0.84%) were called active.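 How the source made its calls: active means inhibition above the mean of compounds lying between control limits plus 3 SD, set per campaign (cut at about 8.5% in these data); inactive means the rest.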 The full list was thinned out, with actives kept by preference.

target: Disintegrin and metalloproteinase domain-containing protein 17 (Homo sapiens) (UniProt P78536); assay: inhibition of ADAM17 peptide cleavage – biochemical, QFRET, primary screen (AID 720648); settings: recombinant ADAM17, EDANS/DABCYL FRET peptide cleavage; at 6.95 µM; active compounds read high;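 further: 0% = DMSO-only wells as the low control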
Sequence (P78536 215-824 limits assumed): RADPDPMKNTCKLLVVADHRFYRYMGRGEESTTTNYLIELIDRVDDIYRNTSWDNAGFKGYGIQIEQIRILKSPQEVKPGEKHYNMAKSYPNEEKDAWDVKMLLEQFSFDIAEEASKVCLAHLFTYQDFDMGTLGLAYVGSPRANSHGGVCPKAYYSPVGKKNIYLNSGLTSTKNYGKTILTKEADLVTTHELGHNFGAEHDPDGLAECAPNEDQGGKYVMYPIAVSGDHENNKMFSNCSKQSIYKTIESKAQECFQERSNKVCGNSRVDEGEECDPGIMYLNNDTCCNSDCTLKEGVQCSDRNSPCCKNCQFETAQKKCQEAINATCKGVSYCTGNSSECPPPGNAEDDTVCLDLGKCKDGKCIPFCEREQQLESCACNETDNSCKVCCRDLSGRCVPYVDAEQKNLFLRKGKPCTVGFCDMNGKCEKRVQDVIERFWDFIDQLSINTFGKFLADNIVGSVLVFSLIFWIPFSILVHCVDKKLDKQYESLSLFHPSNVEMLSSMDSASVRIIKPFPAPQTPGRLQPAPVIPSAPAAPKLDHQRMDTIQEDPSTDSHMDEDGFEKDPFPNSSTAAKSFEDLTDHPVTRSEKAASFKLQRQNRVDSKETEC

inhibition, inactive:
O=C(CSc1nnc(-c2cccc(Cl)c2)n1Cc1ccco1)Nc1ccc(OCc2ccccc2)cc1 4%
O=C1CC[C@@H](COc2ccc3[nH]cc(-c4ccccc4)c3c2-c2ccccc2)N1 -1.86%
FC(F)(F)c1cccc(NC(=S)OC2CCC23CCC(c2ccccc2)CC3)c1 (stereo not drawn) 4.59%
COC(=O)c1c(C)oc(C)c1S(=O)(=O)NCc1ccc(Cl)cc1 -1.53%
CCSc1nnc(SCC(=O)NNC(=O)c2ccccc2F)s1 -2.03%
O=C(CSc1nc2c(c(=O)[nH]1)CCCC2)N1CCCCC1 -1.39%
COc1ccc(C2Nc3ccccc3C(=O)N2Cc2cccs2)cc1COc1c(C)cccc1C (stereo not drawn) -93.1%
Cc1ccccc1CN1CCCCC(NC(=O)c2cccc(C#N)c2)C1=O (stereo not drawn) -3.86%
Cc1cc(C(=O)NN=C/C=C/c2ccco2)n[nH]1 -5.03%
C[C@@H]1CN([C@@H](C)CO)C(=O)c2cccc(NC(=O)Nc3cccc4ccccc34)c2O[C@H]1CN(C)S(=O)(=O)c1ccccc1F -10.5%
Cn1nc(C(F)(F)F)c(-c2ccc(F)cc2)c1NC(=O)CSCC(=O)O -2.02%
Cc1[nH]nc(-c2ccc(OCc3cnn(-c4ccccc4)c3)cc2O)c1Oc1ccc(Cl)cc1 0.84%
Cn1c(=O)c2sccc2n(Cc2ccc(Br)cc2)c1=O 0.1%
COc1cccc(NC(=O)C/C(C)=N/NC(=O)C2CCCCC2)c1 -3.38%
COC(=O)[C@]12C[C@H](CC(=O)N3CCOCC3)C(=O)N(Cc3ccc(Cl)cc3Cl)C1=C[C@H](C(C)C)O[C@@H]2C1CC1 -2%
C=CCN1C(=O)[C@@H](CC(=O)N2CCN(C(=O)OCC)CC2)[C@]2(C(=O)OCC)CCCCC/C=C/12 -4.2%
CCOC(=O)[C@@]12CN(C(=O)OC(C)(C)C)CC=C1N(Cc1ccc(OC)cc1)C(=O)[C@H]2CC(=O)NCc1ccc(OC)c(OC)c1 1.15%
O=C(COC(=O)c1ccccn1)Nc1cccc2ccccc12 -0.52%
O=C1[C@H]2[C@@H](c3ccc(C(F)(F)F)cc3)N[C@]3(CCCN(Cc4ccc(Cl)cc4)C3=O)[C@H]2C(=O)N1Cc1ccccc1 6.3%
COc1ccc(CN(CCN2CCOCC2)C(=O)c2ccc(C)cc2)cc1OC 2.83%
C=CCN1C(=O)[C@@H](CC(=O)N2CCN(C(=O)c3ccco3)CC2)[C@]2(C(=O)OC)CCCCC=C12 1.66%
O=C(CCl)NC1CCCCN(Cc2cccc(C(F)(F)F)c2)C1=O (stereo not drawn) -6.37%
CC(C)CNC(=O)OCc1cn(Cc2ccc(F)cc2)nn1 3.83%
CS(=O)(=O)Nc1cccc(C2=NN(C(=O)c3cccc(F)c3)C(c3cccs3)C2)c1 (stereo not drawn) 1.09%
CSCCC(NC(=O)COc1ccccc1)C(=O)N1CCN(c2cccc(C(F)(F)F)c2)CC1 (stereo not drawn) 0.72%
O=C(CSc1nnc(COc2ccccc2)n1Cc1ccco1)c1ccc2ccccc2c1 8.38%
COc1ccccc1C(=O)NCC(=O)NCCSc1ccc(Br)cc1 2.38%
O=S1(=O)c2ccc(N3CCN(Cc4ccccc4F)CC3)cc2Oc2ccccc2CN1Cc1cn(Cc2ccc(Cl)cc2)nn1 7.88%
O=C(CN1CCCc2ccccc21)NCc1ccc(F)cc1 1.67%
CC(=O)NC(Cc1ccccc1)C(=O)NC1CCN(c2ncccc2[N+](=O)[O-])CC1 (stereo not drawn) -2.81%
O=C(CSc1nc2[nH]c(=O)[nH]c(=O)c2s1)Nc1cccc(F)c1 -3.92%
Cc1ccc(NC(=O)CCNS(=O)(=O)c2ccc3c(c2)oc(=O)n3C)cc1C 1.53%
CCCCCCCCNS(=O)(=O)/C=C/c1cc(C)ccc1CNC(=O)OC(C)(C)C -2.49%
Cc1ccc(OCCOc2cccc(/C=N/NC(N)=O)c2)cc1 -1.45%
COc1ccc(CNS(=O)(=O)c2cc(-c3cc(C)no3)ccc2C(C)C)cc1 3.19%
O=C(NCCCn1ccnc1)Nc1ccc(Cl)cc1Cl -2.99%
COc1ccccc1C(=O)NC1CCCCN(C(C)C)C1=O (stereo not drawn) -7.08%
Cc1ccc(-n2c(Cc3cccs3)nnc2SCC(=O)OC(C)C)cc1 -0.84%
O=C(OCC(=O)N1CCN(C(=O)c2ccco2)CC1)c1cccc(O)c1 -3.62%
O=S1(=O)c2c(NCc3ccco3)cccc2Oc2ccccc2CN1Cc1cn(Cc2cccc(C(F)(F)F)c2)nn1 -1.67%
COC(=O)[C@]12C[C@H](CC(=O)NCC34CC5CC(CC(C5)C3)C4)C(=O)N(Cc3ccc(Cl)cc3Cl)C1=C[C@H](COCc1ccccc1)O[C@@H]2C -3.09%
Cc1ccc(Cn2cc(COC(=O)N(C)Cc3ccccc3)nn2)cc1 -1.03%
COc1cc(C2C(C(=O)c3ccco3)=C(O)C(=O)N2c2cc(C)on2)ccc1OCc1ccccc1 (stereo not drawn) -1.07%
O=C(CSc1nnc(-c2ccccc2)n1Cc1ccco1)Nc1ccccc1-c1ccccc1 3.73%
COc1ccc(C#CCNCc2ccc(OC)cc2OC)cc1 -5.67%
Cc1c[nH]c2cccc(-c3ccc(Cl)cc3)c12 -9.67%
C=CCN(C)CC#Cc1ccccc1 4%
CCC(Oc1ccccc1C)C(=O)Nc1ccc(S(=O)(=O)Nc2cc(C)on2)cc1 (stereo not drawn) -4.21%
CC(C)(C)CC(=O)Nc1nc(C(N)Cc2ccc(C(F)(F)F)cc2)cs1 (stereo not drawn) -1.9%
CC(C)(C)NC(=O)C(c1cccnc1)N(C(=O)c1cnco1)c1ccc(C(C)(C)C)cc1 (stereo not drawn) -6.7%
CCOc1ccc(CCNC(=O)COC(=O)C2CCN(c3ccc(C(F)(F)F)cn3)CC2)cc1OCC -1.24%
Cc1ccc(-c2nc(CS(=O)(=O)CC(=O)NCc3ccc4c(c3)OCO4)c(C)o2)cc1 -1.45%
Cc1ccc(C(=O)NCC(=O)O)s1 3.71%
CC(C)N1CCCCC(NC(=O)c2ccc3ccccc3c2)C1=O (stereo not drawn) -4.85%
O=C(c1ccncc1)N1CC[C@H]2[C@H](CCCN2Cc2ccc(F)cc2)C1 1.14%
Clc1ccc(-n2c(SC/C=C/c3ccccc3)nnc2-c2ccco2)cc1 8.36%
COc1ccc(Cl)cc1C=CC=NNC(=O)c1ccncc1 -4.19%
O=C(CSCc1ccc([N+](=O)[O-])cc1)Nc1cccc(C(=O)Nc2ccccc2C(=O)O)c1 0.74%
COc1ccc(-n2c(SCC(=O)Nc3ccc4c(c3)OCCO4)nnc2-c2ccc(Cl)cc2)cc1 4.24%
COC(=O)[C@H](C(C)C)N(CCc1cn(Cc2ccccc2)nn1)S(=O)(=O)c1ccc(F)cc1Br -0.43%
COc1ccc(NC(=O)COC(=O)CNC(=O)C2CCCCC2)cc1 -0.83%
CNC(=S)N/N=C/c1ccc(OCc2ccccc2)c(Br)c1 -1.43%

inhibition, active:
Cc1ccc(-n2c(COc3ccccc3)nnc2SCC(=O)Nc2ccc3c(c2)OCCO3)cc1 10.3%
CN(C)S(=O)(=O)c1cccc(NC(=O)COC(=O)C2(c3ccccc3F)CCCC2)c1 14.4%
Cc1ccc(-c2n[nH]c(=S)n2/N=C/c2cc3c(cc2[N+](=O)[O-])OCO3)cc1 8.7%
O=C(Nn1c(SCc2ccc([N+](=O)[O-])cc2)nc2ccccc2c1=O)c1ccc(F)cc1 8.99%
Cc1ccc(/C=N/NC(=O)CSc2nc3ccccc3o2)cc1 10.3%
O=C1/C(=C\c2ccsc2)NC(=S)N1c1ccccc1 9.7%
N/C(Cc1ccc([N+](=O)[O-])cc1)=N\OC(=O)COc1ccc2ccccc2c1 10.8%
CCOc1ccc(Nc2nc(Cc3nnc(SCC(=O)c4ccc(C)cc4)o3)cs2)cc1 13.7%
O=C(CSc1nc(-c2ccccc2)cs1)Nc1cccc([N+](=O)[O-])c1 8.67%
CC(=O)Nc1ccc(S(=O)(=O)N2CCN(CCCOc3cc(C)ccc3C)CC2)cc1 9.18%
O=C(Cc1ccc(Cl)c(Cl)c1)Nc1ccc(SC(F)F)cc1 8.77%
CC1(C)C=Cc2c(ccc3c2OC[C@@H](c2ccc(O)cc2O)C3)O1 19.4%
COC(=O)c1c(C)[nH]c(C(=O)/C=C/c2ccc(Cl)cc2)c1C 9.17%
Cc1ccc(S(=O)(=O)N2CCN(C(=O)COC(=O)c3c(C)cc(C)cc3C)CC2)c(C)c1 19.5%
CCOc1c(Br)cc(/C=C2\C(=O)N(CCC#N)N=C2C)cc1OC 8.65%
Cc1sc2nc(SCC(=O)c3ccc(O)c(O)c3)n(Cc3ccco3)c(=O)c2c1C 10.2%
